Source: PubChem BioAssay (NCI)
Where “and” joins values, the source holds several entries; their conditions need not be identical. Identical values can stand only once. About 83,000 compounds went through this panel and 20% of them were active in at least one assay; those are over-represented in the sample as a whole.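 Step 1: grow cells in 96-well plates. Step 2: add test compound at a single concentration. Step 3: incubate 48 h. Step 4: record percent growth.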 Calls of active or inactive are those of the source. Rule for the calls: active = growth percent below 10; inactive = the rest.

Columns and labels:
Experiment in all cases: NCI-60 one-dose screen, 48 h (100 = growth as untreated, 0 = no growth, -100 = all killed)
Conditions in all cases: 10 µM unless noted
[1] = test system: SR leukemia
[2] = test system: RPMI-8226 leukemia
[3] = test system: OVCAR-5 ovarian
[4] = test system: OVCAR-4 ovarian
[5] = test system: SK-OV-3 ovarian
[6] = test system: OVCAR-3 ovarian
[7] = test system: HS 578T breast
[8] = test system: NCI/ADR-RES ovarian
[9] = test system: T-47D breast
[10] = test system: BT-549 breast
[11] = test system: MDA-MB-435 melanoma
[12] = test system: SW-620 colon
[13] = test system: MCF7 breast
[14] = test system: HCT-116 colon
[15] = test system: HCC-2998 colon
[16] = test system: KM12 colon
[17] = test system: IGROV1 ovarian

Measured: growth

O=C(N=C1C(=O)C2(CCCCC2)C2(N=C(c3ccccc3)OC2=O)C12CCCCC2)c1ccccc1 (stereo not drawn)
inactive: [1] 71.8% | [2] 53.2% | [3] 85.8% | [4] 73.8% | [5] 99.3% | [6] 63.6% | [7] 95.9% | [8] 76.8% | [9] 35.7% | [10] 86.9% | [11] 89.1% | [12] 71.5% | [13] 51.3% | [14] 39.5% | [15] 59.2% | [16] 55.6%

CSc1nc(N)c(N)c(N)n1
inactive: [1] 90.8% | [2] 102% | [3] 120% | [4] 103% | [17] 108% | [6] 113% | [7] 111% | [8] 110% | [9] 97.2% | [11] 112% | [12] 104% | [13] 105% | [14] 86.5% | [15] 109% | [16] 104%

O=[N+]([O-])c1ccc(NC2CCCCC2)nc1
inactive: [1] 98.1% | [2] 111% and 101% | [3] 104% and 100% | [4] 109% | [5] 108% | [17] 116% and 104% | [6] 112% and 114% | [7] 100% and 101% | [8] 105% and 103% | [10] 114% and 106% | [11] 102% and 112% | [12] 103% and 109% | [13] 110% and 102% | [14] 108% and 101% | [15] 105% and 96.3% | [16] 111% and 103%

COC(=O)CCOc1ccccc1
inactive: [1] 99.5% | [2] 92.7% | [3] 113% | [4] 92.8% | [17] 68.9% | [6] 97% | [7] 195% | [8] 108% | [10] 91.7% | [11] 109% | [13] 89.3% | [14] 103% | [15] 91% | [16] 102%

O=C(O)C(Cc1ccc(OS(=O)(=O)Cc2ccccc2)cc1)NS(=O)(=O)Cc1ccccc1 (stereo not drawn)
inactive: [1] 100% and 85.8% | [2] 110% and 102% | [3] 123% and 112% | [4] 99.8% and 109% | [5] 112% and 120% | [17] 106% and 121% | [6] 111% and 109% | [7] 106% | [8] 105% and 112% | [9] 101% and 99.9% | [10] 104% and 106% | [11] 98.7% and 111% | [13] 91.4% and 98.4% | [14] 105% and 109% | [15] 115% | [16] 101% and 106%

CCCCCc1cc[n+](CC(=O)c2ccccc2)cc1
inactive: [1] 115% and 100% | [2] 104% and 107% | [3] 97.6% and 101% | [4] 110% and 85.2% | [5] 101% and 105% | [17] 91.6% and 108% | [6] 94.9% and 105% | [7] 106% | [8] 98.6% and 103% | [11] 105% | [12] 96.7% and 104% | [13] 104% and 93.7% | [14] 95.3% and 91.9% | [15] 105% | [16] 102% and 104%

Cc1cc(Cl)nc(Nc2ccccc2)n1
inactive: [1] 97.7% | [2] 117% | [3] 103% | [4] 100% | [5] 102% | [17] 100% | [6] 95.5% | [7] 99.6% | [8] 100% | [10] 108% | [11] 98% | [13] 93.7% | [14] 93.1% | [15] 98.6% | [16] 97.8%

COc1ccc(S(=O)(=O)c2ccc(F)cc2)cc1
inactive: [1] 87.4% | [2] 80.7% | [3] 99.9% | [4] 100% | [5] 108% | [17] 120% | [6] 107% | [7] 93.9% | [8] 95.3% | [10] 99% | [11] 122% | [12] 103% | [13] 101% | [15] 111% | [16] 106%

NCCSSC/C=C\CSSCCN
inactive: [1] 107% | [2] 94.9% | [3] 121% | [4] 103% | [5] 99.8% | [17] 115% | [6] 109% | [7] 93% | [8] 107% | [11] 105% | [12] 102% | [13] 97.2% | [15] 112% | [16] 102%

Cc1cccc(Cl)c1N
inactive: [1] 98.9% | [2] 120% | [3] 110% | [4] 117% | [5] 113% | [17] 153% | [6] 117% | [7] 87.6% | [8] 101% | [10] 111% | [11] 95.7% | [13] 99% | [14] 113% | [15] 102% | [16] 110%

CN(C)c1ccc(C(=N)c2ccc(N(C)C)cc2)cc1
active: [6] -9.34% and 2.49% | [8] 0.0366% and 2.94% | [11] -7.96% and -36.7%
inactive: [1] 19.9% and 10.4% | [2] 30.6% and 25.1% | [3] 68.1% and 65.4% | [4] 57.8% and 34.9% | [5] 31.1% and 31.6% | [17] 35.2% and 46% | [7] 16% and 40.5% | [9] 16.9% and 33.1% | [14] 18.5% and 11.9% | [15] 52.4% and 48% | [16] 14.4% and 18.7%
10.1% (inactive) and 2.28% (active): [13]

COc1cc2c(cc1O)C(=O)CCCC2
inactive: [1] 102% | [2] 104% | [3] 92.8% | [4] 93.6% | [5] 108% | [17] 64.7% | [6] 101% | [7] 110% | [8] 94.5% | [9] 94.8% | [11] 99.2% | [12] 92.9% | [13] 91.2% | [14] 99.2% | [15] 74.7% | [16] 89%

N=C(N=C(N)N)N1CCOCC1
inactive: [1] 103% | [2] 113% and 107% | [3] 99.3% | [4] 95.4% and 108% | [5] 101% and 104% | [17] 100% and 109% | [6] 114% and 107% | [7] 105% and 100% | [8] 105% and 98.8% | [9] 91.2% and 95.4% | [11] 108% and 106% | [12] 96.3% and 103% | [13] 92.9% and 91.5% | [14] 104% and 96.4% | [15] 109% and 97.1% | [16] 105% and 100%
